Assay results as given in PubChem BioAssay AID1159580 (chemical genetic matrix, 2015).
Screen size: about 5,500 compounds; about 2,000 (36%) were called active. Roughly 18% stayed inconclusive and do not appear here. Rule as the data show it: active = normalized growth mostly below about 0.91 (no sharp cut-off); inconclusive = no clear call, values can overlap the other calls; inactive = mostly above about 0.92. The list shows a part of the results.

Assay: chemical genetic growth profiling, strain panel (AID 1159580);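 also: tested at 20 µM; growth read once vehicle control cultures reached saturation at 30 °C; 1 = growth at the plate median or of vehicle wells; lower values mean less growth of the strain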
Conditions: growth OD

Measured: normalized growth

Nc1ncnc2c1ncn2C1O[C@H](COP(=O)(O)O)[C@@H](O)[C@H]1O (some centres not stated)
active: S. cerevisiae deletion strains, locus YKR001C, strain vps1, hits give low values 0.581 | S. cerevisiae deletion strains, locus YLR268W, strain sec22, hits give low values 0.627 | S. cerevisiae deletion strains, locus YLR418C, strain cdc73, hits give low values 0.471 | S. cerevisiae deletion strains, locus YML032C, strain rad52, hits give low values 0.417 | S. cerevisiae deletion strains, locus YML124C, strain tub3, hits give low values 0.829 | S. cerevisiae deletion strains, locus YMR078C, strain ctf18, hits give low values 0.838 | S. cerevisiae deletion strains, locus YMR223W, strain ubp8, hits give low values 0.81 | S. cerevisiae deletion strains, locus YNL271C, strain bni1, hits give low values 0.895 | S. cerevisiae deletion strains, locus YNL307C, strain MCK1, hits give low values 0.847 | S. cerevisiae deletion strains, locus YNR052C, strain pop2, hits give low values 0.476 | S. cerevisiae deletion strains, locus YOL147C, strain pex11, hits give low values 0.516 | S. cerevisiae deletion strains, locus YOR144C, strain elg1, hits give low values 0.645 | S. cerevisiae deletion strains, locus YOR184W, strain ser1, hits give low values 0.636 | S. cerevisiae deletion strains, locus YPR163C, strain tif3, hits give low values 0.725 | S. cerevisiae deletion strains, locus YPR167C, strain met16, hits give low values 0.858 | S. cerevisiae deletion strains, strain wtn01, hits give low values 0.866
inactive: S. cerevisiae deletion strains, locus YJR075W, strain HOC1, hits give low values 1.04 | S. cerevisiae deletion strains, locus YKL009W, strain mrt4, hits give low values 1.02 | S. cerevisiae deletion strains, locus YKL068W, hits give low values 0.993 | S. cerevisiae deletion strains, locus YKL085W, strain MDH1 (second series), hits give low values 1 | S. cerevisiae deletion strains, locus YKL085W, strain MDH1, hits give low values 1 | S. cerevisiae deletion strains, locus YKL160W, strain elf1, hits give low values 1 | S. cerevisiae deletion strains, locus YKL190W, strain CNB1, hits give low values 1.01 | S. cerevisiae deletion strains, locus YKR026C, strain gcn3, hits give low values 1 | S. cerevisiae deletion strains, locus YKR091W, strain srl3, hits give low values 0.995 | S. cerevisiae deletion strains, locus YLL001W, strain dnm1, hits give low values 1.03 | S. cerevisiae deletion strains, locus YLL026W, hits give low values 1.01 | S. cerevisiae deletion strains, locus YLL041C, strain sdh2, hits give low values 0.981 | S. cerevisiae deletion strains, locus YLR027C, strain aat2, hits give low values 1.02 | S. cerevisiae deletion strains, locus YLR039C, strain RIC1, hits give low values 1.04 | S. cerevisiae deletion strains, locus YLR058C, strain SHM2, hits give low values 1.02 | S. cerevisiae deletion strains, locus YLR102C, strain apc9, hits give low values 0.962 | S. cerevisiae deletion strains, locus YLR113W, strain HOG1, hits give low values 1 | S. cerevisiae deletion strains, locus YLR221C, strain rsa3, hits give low values 0.969 | S. cerevisiae deletion strains, locus YLR258W, strain gsy2, hits give low values 0.987 | S. cerevisiae deletion strains, locus YLR262C, strain YPT6 (second series), hits give low values 1.03 | S. cerevisiae deletion strains, locus YLR262C, strain YPT6, hits give low values 1.02 | S. cerevisiae deletion strains, locus YLR320W, strain mms22, hits give low values 0.983 | S. cerevisiae deletion strains, locus YLR330W, strain CHS5, hits give low values 1.01 | S. cerevisiae deletion strains, locus YLR342W, strain FKS1 (second series), hits give low values 1.04 | S. cerevisiae deletion strains, locus YLR342W, strain FKS1, hits give low values 1.02 | S. cerevisiae deletion strains, locus YLR357W, strain rsc2, hits give low values 1.02 | S. cerevisiae deletion strains, locus YLR370C, strain arc18, hits give low values 1.01 | S. cerevisiae deletion strains, locus YLR371W, strain rom2, hits give low values 0.986 | S. cerevisiae deletion strains, locus YLR384C, strain iki3, hits give low values 1 | S. cerevisiae deletion strains, locus YML016C, strain PPZ1, hits give low values 1.01 | S. cerevisiae deletion strains, locus YML120C, strain ndi1, hits give low values 1.01 | S. cerevisiae deletion strains, locus YMR058W, strain fet3, hits give low values 1.01 | S. cerevisiae deletion strains, locus YMR125W, strain sto1, hits give low values 0.987 | S. cerevisiae deletion strains, locus YMR129W, hits give low values 0.994 | S. cerevisiae deletion strains, locus YMR205C, strain PFK2, hits give low values 1.02 | S. cerevisiae deletion strains, locus YMR231W, strain pep5, hits give low values 0.999 | S. cerevisiae deletion strains, locus YMR263W, strain SAP30, hits give low values 1.01 | S. cerevisiae deletion strains, locus YMR307W, strain GAS1, hits give low values 0.974 | S. cerevisiae deletion strains, locus YNL067W, strain RPL9B, hits give low values 1.02 | S. cerevisiae deletion strains, locus YNL071W, strain lat1, hits give low values 0.998 | S. cerevisiae deletion strains, locus YNL128W, strain TEP1, hits give low values 1.02 | S. cerevisiae deletion strains, locus YNL153C, strain GIM3, hits give low values 1.01 | S. cerevisiae deletion strains, locus YNL183C, strain NPR1, hits give low values 0.97 | S. cerevisiae deletion strains, locus YNL209W, strain ssb2, hits give low values 0.998 | S. cerevisiae deletion strains, locus YNL233W, strain BNI4, hits give low values 1.01 | S. cerevisiae deletion strains, locus YNL248C, strain rpa49, hits give low values 0.977 | S. cerevisiae deletion strains, locus YNL250W, strain rad50, hits give low values 1 | S. cerevisiae deletion strains, locus YNL298W, strain CLA4, hits give low values 0.918 | S. cerevisiae deletion strains, locus YNL322C, strain KRE1 (second series), hits give low values 0.991 | S. cerevisiae deletion strains, locus YNL322C, strain KRE1, hits give low values 1.01 | S. cerevisiae deletion strains, locus YNR049C, strain mso1, hits give low values 0.994 | S. cerevisiae deletion strains, locus YOL006C, strain TOP1, hits give low values 1.04 | S. cerevisiae deletion strains, locus YOL012C, strain htz1 0.221 | S. cerevisiae deletion strains, locus YOR001W, strain rrp6, hits give low values 1.02 | S. cerevisiae deletion strains, locus YOR061W, strain CKA2, hits give low values 1.01 | S. cerevisiae deletion strains, locus YOR069W, strain VPS5, hits give low values 1.01 | S. cerevisiae deletion strains, locus YOR070C, strain gyp1, hits give low values 0.995 | S. cerevisiae deletion strains, locus YOR080W, strain dia2, hits give low values 1 | S. cerevisiae deletion strains, locus YOR083W, strain WHI5, hits give low values 0.988 | S. cerevisiae deletion strains, locus YOR106W, strain vam3, hits give low values 1.03 | S. cerevisiae deletion strains, locus YOR136W, strain idh2, hits give low values 0.953 | S. cerevisiae deletion strains, locus YOR231W, strain MKK1, hits give low values 1.01 | S. cerevisiae deletion strains, locus YOR265W, strain rbl2, hits give low values 1 | S. cerevisiae deletion strains, locus YOR270C, strain vph1, hits give low values 0.996 | S. cerevisiae deletion strains, locus YOR290C, strain snf2, hits give low values 0.972 | S. cerevisiae deletion strains, locus YOR316C, strain cot1, hits give low values 0.969 | S. cerevisiae deletion strains, locus YPL051W, strain arl3, hits give low values 1.01 | S. cerevisiae deletion strains, locus YPL055C, strain LGE1, hits give low values 1.07 | S. cerevisiae deletion strains, locus YPL078C, strain atp4, hits give low values 1.03 | S. cerevisiae deletion strains, locus YPL106C, strain sse1, hits give low values 0.997 | S. cerevisiae deletion strains, locus YPL240C, strain hsp82, hits give low values 0.998 | S. cerevisiae deletion strains, locus YPL241C, strain CIN2, hits give low values 1.01 | S. cerevisiae deletion strains, locus YPL256C, strain CLN2, hits give low values 0.995 | S. cerevisiae deletion strains, locus YPR119W, strain clb2, hits give low values 0.935 | S. cerevisiae deletion strains, locus YPR141C, strain kar3, hits give low values 0.995 | S. cerevisiae strains, strain wild type, hits give low values 1.02
